BAZ2B inh = BAZ2B (human) inhibition | hit rate 4.4% among 360,000 | AlphaScreen BAZ2B-H3K14Ac peptide displacement | Potency, µM (series often up to 114 µM), for the others: at the top dose activity change, negative = inhibition, hits mostly inhibitors; also: potency is read from the fitted curve at half-maximal effect; % is scaled to controls: 0 for no effect and ±100 for the full control effect; nearly all actives have a fitted effect of over 60% in size
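Protein-peptide AlphaScreen: BAZ2B 50 nM, b-H3K14Ac 50 nM, 1x PBS pH 7.4 + 0.01% Tween-20. Preincubation 30 min RT; cpd 30 min RT (top 110 uM); beads 20 min RT, light-protected.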
JMJD2A Tudor inh = blocks the human JMJD2A Tudor domain; O75164; AlphaScreen JMJD2A-Tudor / H3K4me3 peptide binding; Potency, µM (titrated, usually from 114 µM), inactives show top-dose activity change, negative = inhibition, usual class: inhibitors; hit rate 4.4% among 390,000; also: potency is read from the fitted curve at half-maximal effect; % is scaled to controls: 0 for no effect and ±100 for the full control effect; nearly all actives have a fitted effect of over 50% in size
HP1b chromo inh = inhibitors of HP1-beta chromodomain binding to methylated histone tails. P83916. AlphaScreen HP1-beta / biotin-H3K9me3 peptide binding. hit rate 0.56% among 390,000. AID 540317. Potency, µM (doses to about 114 µM), for inactives: at the top dose activity change, negative = inhibition, hits mostly inhibitors; also: potency is read from the fitted curve at half-maximal effect; nearly all actives have a fitted effect of over 70% in size
Target sequence (P83916 whole entry, looked up): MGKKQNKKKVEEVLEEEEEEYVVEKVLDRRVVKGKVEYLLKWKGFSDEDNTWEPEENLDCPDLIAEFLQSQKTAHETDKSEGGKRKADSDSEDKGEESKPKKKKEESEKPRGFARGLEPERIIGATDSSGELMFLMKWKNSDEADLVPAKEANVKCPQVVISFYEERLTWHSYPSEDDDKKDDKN
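AlphaScreen: HP1-beta (50 nM) preformed 30 min with biotin-H3(1-18)K9me3 peptide (50 nM) in PBS pH 7.4, 0.01% Tween-20. Compound added for 30 min at RT, then streptavidin donor/nickel chelate acceptor beads (10 ug/mL) for 30 min.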
G9a block = blocks human histone lysine methyltransferase G9a; Potency, µM (highest dose often 102 µM), without a hit: at the top dose activity, negative = inhibition, actives largely listed as inhibitors; G9a H3K9 monomethylation, AlphaScreen, 2 h; hit rate 8.8% among 350,000; AID 504332; Q96KQ7; also: potency is read from the fitted curve at half-maximal effect; % is scaled to controls: 0 for no effect and ±100 for the full control effect; nearly all actives have a fitted effect of over 75% in size
Target sequence (Q96KQ7 913-1193 limits assumed): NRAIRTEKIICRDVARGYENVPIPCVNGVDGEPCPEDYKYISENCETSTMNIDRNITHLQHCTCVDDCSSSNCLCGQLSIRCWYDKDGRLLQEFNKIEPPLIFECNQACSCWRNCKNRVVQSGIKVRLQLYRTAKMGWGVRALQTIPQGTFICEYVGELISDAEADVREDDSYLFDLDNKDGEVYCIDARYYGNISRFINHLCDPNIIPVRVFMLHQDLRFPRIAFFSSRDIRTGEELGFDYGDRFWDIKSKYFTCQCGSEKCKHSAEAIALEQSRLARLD
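Methyltransferase reactions run at room temperature for 2 h (20 nM enzyme, 500 nM biotin-H3K9 peptide, 20 uM SAM) after a 15 min compound preincubation; product detected by AlphaScreen beads and anti-H3K9me1 antibody.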
PI5P4Ka inh = PI5P4K alpha (human) kinase inhibition; PI5P4Kalpha enzyme, ADP-Glo luminescence, 60 min; stronger effect = lower value; hit rate 1.2% among 330,000; AID 652105; P48426; max response, %; active = max response of -50% or lower; inconclusive = between -30% and -50%; inactive = -30% or higher; also: value at the top dose of about 77 µM; % is scaled to controls: 0 for no effect and ±100 for the full control effect
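Reactions run in 0.038 M HEPES pH 7.4, 0.28 mM EGTA, 0.1% CHAPS and 5% DMSO, with PI5P4Kalpha, substrate, compound and 5 microM ATP final, one hour at room temperature. Readout is ADP-Glo luminescence.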
PLK1 PBD block = blocks phosphopeptide binding to human PLK1 polo-box domain; P53350; Plk1 PBD binding of FITC phosphopeptide, fluorescence polarization; Potency, µM, inactives show max response, negative = inhibition, hits mostly inhibitors; hit rate 2.8% among 360,000; AID 720504; also: potency is read from the fitted curve at half-maximal effect; series mostly up to about 57 µM; % is scaled to controls: 0 for no effect and ±100 for the full control effect; nearly all actives have a fitted effect of over 65% in size
* = called active by the depositor; u = inconclusive; x = no result given; ! = repeats disagree; [ ] = dose if it differs, or a comment. Rows were chosen to be rich in hits. Some 12% of all compounds tested hit in one or more screens of this group. Unless noted, calls follow the shape of the dose curve; as a rule, active = well fitted curve in the direction sought with a large enough effect; inconclusive = small, poorly fitted or top-dose-only effect, or another doubt; inactive = no such curve, though single readings can be large; an effect the other way counts as inactive or inconclusive.

SMILES	BAZ2B inh	JMJD2A Tudor inh	HP1b chromo inh	G9a block	PI5P4Ka inh	PLK1 PBD block
CC(=O)c1cnc2nc(SCc3ccc(C)cc3)nn2c1C	-2%	u	1%	22%	-5	24µM*
c1ccc(CSc2nnc3ccc(-c4ccco4)nn23)nc1	-1%	7%[11.4 µM]	57%	9%	0	-6%
CCOc1ccc(C(=O)C(CCC(CN(C)C)C(=O)c2ccc(OCC)cc2)CN(C)C)cc1 (stereo not drawn)	u	u	51%	u	0	27µM*
O=C(O)c1ccccc1NC(=O)C1CCCO1 (stereo not drawn)	-20%	-8%	13%	-26%[59 µM]	x	-4%
Cn1cccc1C(=O)N1CCC2(CC1)CN(c1ccccn1)C2	x	x	x	39%[12.7 µM]	x	x
CC(C)CC1CC(C)(c2csc(NNC(=O)c3ccccc3)n2)OC1=O (stereo not drawn)	0%	-10%	29%	45µM*	3	-7%
O=C(NCc1ccc(Cl)cc1)c1cnc2sc(N3CCOCC3)nn2c1=O	4%	-17%	0%	-22%[59 µM]	x	x
CSc1ccccc1C(=O)C1CCCN(C(=O)CCc2cccnc2)C1 (stereo not drawn)	-3%	-9%	45%	-3%	-5	-25%
CC(C)(C)NCC(O)COc1ccccc1C1CCCC1 (stereo not drawn)	6%	-17%	13%	-21%[59 µM]	19	-22%
COc1cccc(OCc2cc(/C=N/Nc3ccc(C(=O)O)cc3)ccc2OC)c1	56µM*	56µM*	16%	u	u	u
CN(C)c1cccc(C(=O)OCC(=O)NCc2ccco2)c1	-8%	-22%	11%	19%[59 µM]	0	3%
COc1ccc(CN2CCNC(=O)C2CC(=O)N(C)CC2CCOCC2)cc1OC (stereo not drawn)	-16%	-4%	32%	79µM*	0	-1%
COC(=O)c1sc(-c2ccccc2)cc1NC(=O)c1ccc(OC)cc1	-4%	3%	92%	14%[59 µM]	15	-7%
CC(=O)Nc1ccc(C(=O)NNC(=O)c2cc([N+](=O)[O-])cc([N+](=O)[O-])c2)cc1	-23%	-8%	14%	-32%	1	-2%
COC(=O)c1[nH]c2c(c1C)C(=O)CC(c1ccc(OC)c(OC)c1)C2 (stereo not drawn)	-19%	-14%	17%	6%	-1	-1%
Cc1c(NC(=S)N/N=C/C=C/c2ccc([N+](=O)[O-])cc2)c(=O)n(-c2ccccc2)n1C	-9%	-17%	-8%	0%[59 µM]	-2	-21%
COc1ccccc1NC(=O)COC(=O)c1cc2c(s1)CCC2	56µM*	50µM*	u	45µM*	u	u
CC(=O)c1cccc(NC(=O)c2sc(-n3nc(C)c(CCC(C)C)c3C)nc2C)c1	-11%	-12%	35%	9%[59 µM]	x	x
CCN1CCS/C1=C/C=C/C1=[N+](CC)CCS1	-24%	u	4%	50µM*	3	-2%
COc1ccc(CC(=O)NCc2nc3cccnc3n2Cc2ccc(F)cc2)cc1OC	-1%	-3%	25%[57 µM]	13%[59 µM]	x	x
CC(=O)Nc1ccc(-c2nnc(SCC(=O)Nc3ccc4c(c3)oc3ccccc34)n2C)cc1	1%[57.1 µM]	100µM*	44%	32%[0.501 µM]	1	-3%
CCOc1ccc(CCNC(=O)CCc2c(C)nc3c(c(C)nn3-c3ccccc3)c2C)cc1OCC	2%	-1%	42%	8%[59 µM]	x	x
COc1cc(/C=C2\SC(=S)N(Nc3ccccc3)C2=O)ccc1O	40µM*	45µM*	50µM*	u	u	20%
Cc1ccc(-c2n[nH]c(=S)n2/N=C/c2ccc(C)o2)cc1	u	25µM*	3%	0.89µM*	0	-12%
CN(C)CCN(C(=O)c1ccc2ccccc2c1)c1nc2ccc(F)cc2s1	-38%[57.1 µM]	u	0%	45µM*	5	-7%
SMILES	BAZ2B inh	JMJD2A Tudor inh	HP1b chromo inh	G9a block	PI5P4Ka inh	PLK1 PBD block
COc1ccccc1NC(=O)CSCc1cc(=O)c2cccc(Cl)c2[nH]1	2%	3%	27%[57 µM]	-5%[59 µM]	x	x
Cc1ccc(CSC2=Nc3ccccc3C3=NC(CC(=O)NCc4ccco4)C(=O)N23)cc1 (stereo not drawn)	50µM*	u	9%	u	u	-21%
O=C(NC1CCCC1)c1ccc(CSc2nc3ccncc3n2Cc2ccc(F)cc2)cc1	-4%	-24%	20%	45µM*!	7	-3%
Cc1ccc(NS(=O)(=O)c2c(C)nc3sccn3c2=O)c(Cl)c1	0%	-14%	65%	7%[59 µM]	x	x
Cc1nnsc1NC(=O)OCC(C)(C)C	5%	-9%	17%	50µM*	3	0%
CCOc1ccc(-c2cc(N)n(S(=O)(=O)c3cccc4nsnc34)n2)cc1	u	u	-12%	22µM*	2	-4%
O=C(N/N=C/c1ccc(O)c(O)c1)c1cccc(S(=O)(=O)N2CCCC2)c1	-38%	7.9µM*	-23%	40µM*	3	-7%
CCSc1nnc([C@@H]2CCCN2C(=O)OC(C)(C)C)o1	12%	-14%	30%	50µM*	3	-5%
CCOc1ccc(CCNC(=O)c2oc3c(c2C)-c2[nH]ncc2CC3)cc1OCC	-6%	-26%	8%	45µM*	-10	-5%
CCOC(=O)c1c(NC(=O)CSc2ncn[nH]2)sc(C(C)=O)c1C	56µM*	-12%	36%	19%	9	-6%
COC(=O)c1sccc1NC(=S)Nc1ccccc1	-6%	-15%	12%	50µM*	5	-8%
CC(C)(C)OC(=O)N[C@@H](Cc1ccccc1)c1nnc(SCC(=O)O)o1	-31%	-26%	18%	u	x	1%
CN(C)c1ccc(C(CNS(=O)(=O)c2ccc([N+](=O)[O-])cc2)N2CCCC2)cc1 (stereo not drawn)	6%	45µM*	u	45µM*	1	2%
CCCCC1CC2=C(C(=O)OC(C)(C)O2)C(c2ccc3ccccc3c2)O1 (stereo not drawn)	x	x	x	x	22	1%
O=C(NNS(=O)(=O)c1ccccc1)c1cccnc1	-17%	-11%[11.4 µM]	13%	22%[59 µM]	1	-17%
COc1ccccc1N1CCN(CCCCOc2cccc3ccccc23)CC1	35µM*	u	-19%	45µM*	1	4%
Cc1[nH]c(-c2ccco2)nc1C(=O)O	u	10µM*	1%	20µM*	x	-5%
COCCCN1C(=O)c2oc3ccccc3c(=O)c2C12C(=O)N(C)c1ccccc12 (stereo not drawn)	-3%	-8%	35%	5%[59 µM]	x	x
C[C@@]12CCC[C@H]1C1CC[C@H]3C[C@H](O)CC[C@]3(C)C1CC2 (stereo partly drawn)	x	x	x	34%[59 µM]	x	x
CC(=O)c1cc(-c2ccccc2)n(CCC(=O)Nc2ccc(C)cc2C)c1C	-4%	-5%	15%	3%[59 µM]	x	x
CC(=O)c1ccc(N2CCN(C(=O)C3CCN(S(=O)(=O)c4cn(C)cn4)CC3)CC2)cc1	-11%	2%	26%	-2%[12.7 µM]	x	x

Screening data deposited in PubChem BioAssay by National Center for Advancing Translational Sciences (NCATS).
